The full data set covers some 7,900 targets. This sample favours those with a hit. About 0.6% of all pairs of compound and target were hits.
Key:
Test in all cases: log2 fold change, soluble protein after heating vs DMSO (PISA); higher = thermal stabilisation; K562 cells, 10 uM, 30 min; active = over 0.2 and 3.5 SD of the protein, either way, in both replicates (recomputed)
[1] = compound: CS(=O)(=O)c1ccc(-c2cnc(N)c(C(=O)Nc3ccccc3)n2)cc1
In short: (§1)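 Values are thermal stability changes relative to control samples and are taken from duplicates. They are stated as log2 fold changes. Before quantification by TMTpro 16plex LC-MS/MS with equalised channel sums, K562 cells at 2×10^6 cells/mL were treated with 10 μM compound for 30 min, heated in aliquots for 3 min across 48°C-58°C, pooled, extracted in PBS with 0.5% NP-40 at 4°C, and centrifuged at 21,000xg for 90 min to give the soluble supernatant.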

crizotinib = compound: C[C@@H](Oc1cc(-c2cnn(C3CCNCC3)c2)cnc1N)c1c(Cl)ccc(F)c1Cl [crizotinib]
In short: as §1

[2] = compound: C[C@@H]1COCCN1C2=NC(=NC(=C2)C3(CC3)S(=O)(=O)C)C4=C5C=CNC5=CC=C4
In short: as §1

[3] = compound: C[C@H](C1=CC=C(C=C1)C(=O)NC2=C3C=CNC3=NC=C2)N
In short: as §1

duvelisib = compound: C[C@H](Nc1ncnc2nc[nH]c12)c1cc2cccc(Cl)c2c(=O)n1-c1ccccc1 [duvelisib]
In short: as §1

gandotinib = compound: Cc1cc(Nc2cc(CN3CCOCC3)c3nc(C)c(Cc4ccc(Cl)cc4F)n3n2)n[nH]1 [gandotinib]
In short: as §1

tozasertib = compound: Cc1cc(Nc2cc(N3CCN(C)CC3)nc(Sc3ccc(NC(=O)C4CC4)cc3)n2)n[nH]1 [tozasertib]
In short: as §1

[4] = compound: Cc1cc(SCc2sc(-c3ccc(C(F)(F)F)cc3)nc2C)ccc1OCC(=O)O
In short: as §1

doramapimod = compound: Cc1ccc(-n2nc(C(C)(C)C)cc2NC(=O)Nc2ccc(OCCN3CCOCC3)c3ccccc23)cc1 [doramapimod]
In short: as §1

ispinesib = compound: Cc1ccc(C(=O)N(CCCN)[C@@H](c2nc3cc(Cl)ccc3c(=O)n2Cc2ccccc2)C(C)C)cc1 [ispinesib]
In short: as §1

bafetinib = compound: Cc1ccc(NC(=O)c2ccc(CN3CC[C@H](N(C)C)C3)c(C(F)(F)F)c2)cc1Nc1nccc(-c2cncnc2)n1 [bafetinib]
In short: as §1

[5] = compound: Cc1cccc(CC(=O)N2CCc3c2ccc(-c2cn(C)c4ncnc(N)c24)c3F)n1
In short: as §1

nilotinib = compound: Cc1cn(-c2cc(NC(=O)c3ccc(C)c(Nc4nccc(-c5cccnc5)n4)c3)cc(C(F)(F)F)c2)cn1 [nilotinib]
In short: as §1

[6] = compound: Cc1nc(Nc2n[nH]c3c2CN(C(=O)N[C@H](CN(C)C)c2ccccc2)C3(C)C)c2sccc2n1
In short: as §1

dasatinib = compound: Cc1nc(Nc2ncc(C(=O)Nc3c(C)cccc3Cl)s2)cc(N2CCN(CCO)CC2)n1 [dasatinib]
In short: as §1

[7] = compound: Cc1ncc(-c2ccnc(Nc3ccc(S(C)(=O)=O)cc3)n2)n1C(C)C
In short: as §1

[8] = compound: Cn1cc(-c2ccc3c(c2)CCN3C(=O)Cc2cccc(C(F)(F)F)c2)c2c(N)ncnc21
In short: as §1

[9] = compound: Cn1cc(-c2ccc3nnc(C(F)(F)c4ccc5ncccc5c4)n3n2)cn1
In short: as §1

tipifarnib = compound: Cn1cncc1[C@@](N)(c1ccc(Cl)cc1)c1ccc2c(c1)c(-c1cccc(Cl)c1)cc(=O)n2C [tipifarnib]
In short: as §1

mubritinib = compound: FC(F)(F)c1ccc(/C=C/c2nc(COc3ccc(CCCCn4ccnn4)cc3)co2)cc1 [mubritinib]
In short: as §1

Measured: log2 fold change

RMC1 (UniProt Q96DM3)
inactive: [1] 0.021 | [2] 0.061 | [3] -0.012 | duvelisib -0.005 | gandotinib 0.027 | tozasertib 0.026 | [4] 0.066 | doramapimod 0.038 | bafetinib -0.043 | [5] 0.072 | nilotinib -0.032 | [6] -0.047 | dasatinib -0.063 | [7] -0.082 | [8] 0.03 | [9] -0.016 | tipifarnib 0.045 | mubritinib 0.012
active: crizotinib -0.509 | ispinesib -0.254

SLC12A9 (UniProt Q9BXP2)
UniProt Q9BXP2, sequence (Q9BXP2 whole entry, looked up): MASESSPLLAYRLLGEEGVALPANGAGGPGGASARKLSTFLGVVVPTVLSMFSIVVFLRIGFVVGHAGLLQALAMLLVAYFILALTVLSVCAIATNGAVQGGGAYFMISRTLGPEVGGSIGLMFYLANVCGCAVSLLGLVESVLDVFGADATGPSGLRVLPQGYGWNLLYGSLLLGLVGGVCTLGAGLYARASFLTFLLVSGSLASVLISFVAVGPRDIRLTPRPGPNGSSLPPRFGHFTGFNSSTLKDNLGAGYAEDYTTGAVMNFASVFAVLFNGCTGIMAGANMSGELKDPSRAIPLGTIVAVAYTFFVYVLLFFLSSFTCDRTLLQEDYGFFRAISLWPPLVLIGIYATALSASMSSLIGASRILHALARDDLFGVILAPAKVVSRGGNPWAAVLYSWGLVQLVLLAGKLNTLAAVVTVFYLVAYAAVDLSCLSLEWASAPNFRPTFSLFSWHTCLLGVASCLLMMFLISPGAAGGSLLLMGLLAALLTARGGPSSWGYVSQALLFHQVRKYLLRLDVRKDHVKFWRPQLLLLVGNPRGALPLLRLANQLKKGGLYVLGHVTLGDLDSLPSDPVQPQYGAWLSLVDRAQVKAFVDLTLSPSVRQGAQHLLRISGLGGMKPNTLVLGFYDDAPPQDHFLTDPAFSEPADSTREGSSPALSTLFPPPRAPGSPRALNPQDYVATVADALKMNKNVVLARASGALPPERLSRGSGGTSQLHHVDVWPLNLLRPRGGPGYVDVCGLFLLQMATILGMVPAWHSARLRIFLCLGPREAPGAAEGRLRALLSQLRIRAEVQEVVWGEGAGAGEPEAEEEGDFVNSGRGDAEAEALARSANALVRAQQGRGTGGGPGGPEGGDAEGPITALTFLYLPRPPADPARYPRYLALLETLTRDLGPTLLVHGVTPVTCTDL
active: crizotinib -0.315 | ispinesib -0.713
inactive: [1] -0.071 | [2] -0.022 | [3] 0.016 | duvelisib -0.038 | gandotinib -0.16 | tozasertib 0.001 | [4] -0.074 | doramapimod -0.012 | bafetinib -0.088 | [5] 0.023 | nilotinib -0.069 | [6] 0.05 | dasatinib 0.057 | [7] -0.066 | [8] 0.008 | [9] -0.006 | tipifarnib 0.025 | mubritinib 0.001

RNPS1 (UniProt Q15287)
active: [6] -0.62
inactive: [1] 0.018 | crizotinib -0.109 | [2] 0.114 | [3] -0.019 | duvelisib -0.091 | gandotinib 0.089 | tozasertib 0.108 | [4] -0.028 | doramapimod -0.104 | ispinesib 0.042 | bafetinib -0.073 | [5] -0.032 | nilotinib -0.035 | dasatinib -0.007 | [7] -0.12 | [8] -0.037 | [9] 0.011 | tipifarnib -0.084 | mubritinib 0.003

SH3GL1 (UniProt Q99961)
UniProt Q99961, sequence (Q99961 whole entry, looked up): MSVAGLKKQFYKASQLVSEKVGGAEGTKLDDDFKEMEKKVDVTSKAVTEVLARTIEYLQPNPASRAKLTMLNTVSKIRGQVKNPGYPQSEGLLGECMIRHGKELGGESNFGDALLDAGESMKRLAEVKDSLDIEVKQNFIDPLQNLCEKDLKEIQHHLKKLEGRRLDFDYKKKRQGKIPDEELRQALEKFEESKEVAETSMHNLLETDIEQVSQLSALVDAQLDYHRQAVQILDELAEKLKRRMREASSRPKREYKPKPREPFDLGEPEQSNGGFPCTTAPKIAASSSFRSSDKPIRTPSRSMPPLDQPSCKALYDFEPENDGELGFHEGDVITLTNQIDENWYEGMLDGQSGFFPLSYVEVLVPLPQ
inactive: [1] 0.067 | crizotinib -0.144 | [2] 0.024 | [3] 0.062 | duvelisib 0.019 | gandotinib -0.031 | tozasertib 0.045 | [4] 0.103 | doramapimod 0.007 | ispinesib -0.156 | bafetinib -0.018 | [5] 0.069 | nilotinib -0.084 | [6] -0.18 | dasatinib -0.262 | [7] -0.014 | [8] 0.055 | [9] 0.02 | tipifarnib -0.114 | mubritinib 0.122

RPS13 (UniProt P62277)
inactive: [1] -0.053 | crizotinib 0.076 | [2] -0.548 | [3] 0.403 | duvelisib -0.201 | gandotinib 0.296 | tozasertib 0.021 | [4] -0.013 | doramapimod 0.247 | ispinesib -0.195 | bafetinib 0.342 | [5] 0 | nilotinib 0.017 | [6] 0.221 | dasatinib 0.088 | [7] -0.051 | [8] -0.237 | [9] -0.089 | tipifarnib 0.204 | mubritinib -0.184

SETD3 (UniProt Q86TU7)
UniProt Q86TU7, sequence (Q86TU7 whole entry, looked up): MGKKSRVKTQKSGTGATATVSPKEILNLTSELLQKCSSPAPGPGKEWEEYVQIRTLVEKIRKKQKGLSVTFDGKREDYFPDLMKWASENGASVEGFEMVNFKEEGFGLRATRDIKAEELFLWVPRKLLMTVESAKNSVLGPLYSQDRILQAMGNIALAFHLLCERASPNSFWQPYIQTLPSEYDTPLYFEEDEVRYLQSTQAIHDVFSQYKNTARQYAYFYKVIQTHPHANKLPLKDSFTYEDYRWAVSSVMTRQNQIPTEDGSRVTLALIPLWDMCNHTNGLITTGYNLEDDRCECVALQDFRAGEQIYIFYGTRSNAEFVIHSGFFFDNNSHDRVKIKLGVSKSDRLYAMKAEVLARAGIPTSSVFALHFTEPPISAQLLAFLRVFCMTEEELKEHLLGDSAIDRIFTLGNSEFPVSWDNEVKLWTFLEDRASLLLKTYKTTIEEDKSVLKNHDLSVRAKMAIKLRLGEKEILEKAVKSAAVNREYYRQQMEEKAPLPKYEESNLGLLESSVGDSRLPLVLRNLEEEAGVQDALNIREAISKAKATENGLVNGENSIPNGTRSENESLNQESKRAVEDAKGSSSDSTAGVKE
inactive: [1] 0.007 | crizotinib 0.051 | [2] 0.076 | [3] -0.012 | duvelisib 0.005 | gandotinib 0.021 | tozasertib -0.037 | [4] 0.012 | doramapimod -0.026 | ispinesib 0.059 | bafetinib -0.015 | [5] -0.005 | nilotinib 0.002 | [6] -0.009 | dasatinib 0.006 | [7] -0.023 | [8] 0.033 | [9] 0.031 | tipifarnib 0.029 | mubritinib 0.052

SEH1L isoform 1 (UniProt Q96EE3)
UniProt Q96EE3, sequence (Q96EE3 whole entry, looked up): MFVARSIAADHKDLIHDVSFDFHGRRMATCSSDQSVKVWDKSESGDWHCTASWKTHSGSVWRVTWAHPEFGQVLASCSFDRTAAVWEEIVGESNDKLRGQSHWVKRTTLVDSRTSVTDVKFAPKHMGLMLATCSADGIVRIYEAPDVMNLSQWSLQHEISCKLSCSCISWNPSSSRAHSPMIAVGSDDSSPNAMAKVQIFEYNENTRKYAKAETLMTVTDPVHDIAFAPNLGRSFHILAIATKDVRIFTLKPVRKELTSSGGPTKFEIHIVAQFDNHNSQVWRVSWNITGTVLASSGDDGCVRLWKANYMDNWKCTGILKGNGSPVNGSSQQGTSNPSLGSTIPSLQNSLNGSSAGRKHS
inactive: [1] -0.03 | crizotinib 0.04 | [2] -0.008 | [3] -0.028 | duvelisib 0.016 | gandotinib -0.069 | tozasertib 0.011 | [4] 0.01 | doramapimod 0.011 | ispinesib 0.054 | bafetinib -0.083 | [5] 0.051 | nilotinib 0.012 | [6] -0.081 | dasatinib -0.008 | [7] -0.028 | [8] 0.015 | [9] -0.037 | tipifarnib -0.11 | mubritinib 0.031

SELENOH (UniProt Q8IZQ5)
UniProt Q8IZQ5, sequence (Q8IZQ5 whole entry, looked up): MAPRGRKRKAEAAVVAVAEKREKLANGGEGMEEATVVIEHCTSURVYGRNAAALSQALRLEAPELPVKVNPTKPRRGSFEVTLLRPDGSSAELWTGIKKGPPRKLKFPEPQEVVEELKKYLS
inactive: [1] -0.19 | crizotinib 0 | [2] -0.014 | [3] -0.022 | duvelisib -0.101 | gandotinib -0.12 | tozasertib -0.008 | [4] -0.051 | doramapimod -0.018 | ispinesib 0.036 | bafetinib 0.042 | [5] 0.21 | nilotinib -0.02 | [6] 0.011 | dasatinib 0.076 | [7] 0.012 | [8] -0.039 | [9] 0.036 | tipifarnib -0.01 | mubritinib -0.009

RCN3 (UniProt Q96D15)
inactive: [1] -0.016 | crizotinib -0.028 | [2] -0.02 | [3] -0.041 | duvelisib -0.022 | gandotinib 0.029 | tozasertib -0.087 | [4] -0.058 | doramapimod 0.092 | ispinesib -0.033 | bafetinib -0.015 | nilotinib 0.015 | [6] -0.011 | dasatinib 0.045 | [7] 0.011 | [8] 0.162 | [9] 0.057 | tipifarnib -0.038 | mubritinib -0.056
active: [5] -0.318

RRS1 (UniProt Q15050)
UniProt Q15050, sequence (Q15050 whole entry, looked up): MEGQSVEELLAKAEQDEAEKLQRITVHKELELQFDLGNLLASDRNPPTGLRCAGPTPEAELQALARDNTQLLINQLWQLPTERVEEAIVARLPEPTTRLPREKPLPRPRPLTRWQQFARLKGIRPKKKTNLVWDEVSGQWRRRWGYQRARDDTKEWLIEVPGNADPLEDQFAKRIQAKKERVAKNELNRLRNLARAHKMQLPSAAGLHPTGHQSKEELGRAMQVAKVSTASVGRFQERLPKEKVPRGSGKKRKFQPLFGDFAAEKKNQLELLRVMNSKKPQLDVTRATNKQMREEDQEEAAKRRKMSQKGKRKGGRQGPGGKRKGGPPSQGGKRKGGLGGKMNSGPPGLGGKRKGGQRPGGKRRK
inactive: [1] -0.022 | crizotinib 0 | [2] -0.365 | [3] 0.304 | duvelisib -0.181 | gandotinib 0.089 | tozasertib 0.094 | [4] -0.034 | doramapimod 0.235 | ispinesib 0.019 | bafetinib 0.121 | [5] -0.125 | nilotinib -0.024 | [6] 0.073 | dasatinib 0.161 | [7] 0.267 | [8] -0.431 | [9] -0.165 | tipifarnib 0.105 | mubritinib -0.226

SHCBP1 (UniProt Q8NEM2)
UniProt Q8NEM2, sequence (Q8NEM2 whole entry, looked up): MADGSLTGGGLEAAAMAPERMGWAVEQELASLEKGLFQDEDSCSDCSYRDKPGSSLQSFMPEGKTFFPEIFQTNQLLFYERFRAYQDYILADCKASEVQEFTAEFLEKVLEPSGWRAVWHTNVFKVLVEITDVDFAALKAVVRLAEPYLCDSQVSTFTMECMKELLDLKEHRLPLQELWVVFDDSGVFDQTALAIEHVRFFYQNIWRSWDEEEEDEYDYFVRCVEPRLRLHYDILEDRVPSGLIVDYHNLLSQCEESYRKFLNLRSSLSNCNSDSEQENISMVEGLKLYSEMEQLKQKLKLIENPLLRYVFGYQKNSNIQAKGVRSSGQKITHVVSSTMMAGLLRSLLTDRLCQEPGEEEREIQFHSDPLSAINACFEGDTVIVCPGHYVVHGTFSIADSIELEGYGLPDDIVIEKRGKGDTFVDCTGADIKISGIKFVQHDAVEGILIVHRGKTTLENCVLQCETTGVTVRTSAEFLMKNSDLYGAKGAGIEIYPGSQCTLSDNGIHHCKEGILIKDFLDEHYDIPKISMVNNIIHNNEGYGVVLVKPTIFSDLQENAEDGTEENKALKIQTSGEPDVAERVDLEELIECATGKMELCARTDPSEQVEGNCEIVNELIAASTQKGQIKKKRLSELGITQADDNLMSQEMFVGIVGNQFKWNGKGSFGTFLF
active: [6] -0.459
inactive: [1] 0.092 | crizotinib -0.077 | [2] 0.043 | [3] 0.119 | duvelisib -0.021 | gandotinib -0.124 | tozasertib 0.098 | [4] 0.169 | doramapimod 0.02 | ispinesib -0.096 | bafetinib -0.017 | [5] 0.041 | nilotinib -0.207 | dasatinib -0.091 | [7] 0.003 | [8] 0.223 | [9] 0.004 | tipifarnib 0.299 | mubritinib 0.1

ROR2 (UniProt Q01974)
UniProt Q01974, sequence (Q01974 whole entry, looked up): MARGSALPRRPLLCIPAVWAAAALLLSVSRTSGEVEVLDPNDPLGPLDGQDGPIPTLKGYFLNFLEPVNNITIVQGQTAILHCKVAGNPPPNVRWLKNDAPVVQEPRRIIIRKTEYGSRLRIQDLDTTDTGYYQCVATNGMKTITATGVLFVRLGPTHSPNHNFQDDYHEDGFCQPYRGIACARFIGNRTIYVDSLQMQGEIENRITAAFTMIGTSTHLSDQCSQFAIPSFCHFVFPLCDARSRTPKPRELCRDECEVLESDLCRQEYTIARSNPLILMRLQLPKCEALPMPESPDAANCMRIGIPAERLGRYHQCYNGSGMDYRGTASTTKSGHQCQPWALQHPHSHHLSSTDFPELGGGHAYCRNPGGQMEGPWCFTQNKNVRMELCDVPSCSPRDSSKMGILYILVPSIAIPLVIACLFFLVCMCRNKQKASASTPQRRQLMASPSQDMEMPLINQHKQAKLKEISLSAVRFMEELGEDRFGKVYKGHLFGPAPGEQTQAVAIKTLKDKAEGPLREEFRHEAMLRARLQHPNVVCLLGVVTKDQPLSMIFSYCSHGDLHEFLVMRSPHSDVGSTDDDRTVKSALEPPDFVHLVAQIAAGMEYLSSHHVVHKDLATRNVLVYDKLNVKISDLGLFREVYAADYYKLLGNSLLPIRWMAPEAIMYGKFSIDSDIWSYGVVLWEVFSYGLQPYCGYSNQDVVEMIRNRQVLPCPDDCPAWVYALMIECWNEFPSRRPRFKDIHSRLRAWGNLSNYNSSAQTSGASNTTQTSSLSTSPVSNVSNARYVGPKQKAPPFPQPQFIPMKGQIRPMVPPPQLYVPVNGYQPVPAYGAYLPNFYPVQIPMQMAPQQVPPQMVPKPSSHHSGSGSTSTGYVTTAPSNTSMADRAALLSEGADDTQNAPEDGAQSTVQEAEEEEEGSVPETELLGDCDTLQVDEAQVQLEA
inactive: [1] 0.028 | crizotinib 0.007 | [2] 0.081 | [3] -0.031 | duvelisib 0.049 | gandotinib -0.007 | tozasertib -0.025 | [4] 0.097 | doramapimod -0.04 | ispinesib 0.083 | bafetinib 0.024 | [5] 0.052 | nilotinib 0.009 | [6] -0.105 | dasatinib -0.124 | [7] 0.063 | [8] 0.043 | [9] -0.041 | tipifarnib 0.03 | mubritinib 0.029

RANBP2 (UniProt P49792)
inactive: [1] -0.016 | crizotinib 0.009 | [2] -0.011 | [3] 0.103 | duvelisib 0.065 | gandotinib -0.066 | tozasertib 0.013 | [4] -0.003 | doramapimod 0.043 | ispinesib -0.031 | bafetinib -0.092 | [5] 0.197 | nilotinib -0.05 | [6] 0.087 | dasatinib -0.011 | [7] -0.043 | [8] -0.047 | [9] -0.051 | tipifarnib -0.036 | mubritinib -0.073

RPS15 (UniProt P62841)
inactive: [1] 0.032 | crizotinib 0 | [2] -0.174 | duvelisib -0.078 | gandotinib 0.137 | tozasertib -0.071 | [4] -0.045 | doramapimod 0.032 | ispinesib -0.003 | bafetinib 0.087 | [5] -0.09 | nilotinib 0.033 | [6] 0.221 | dasatinib 0.133 | [7] -0.106 | [8] -0.194 | [9] -0.027 | tipifarnib 0.082 | mubritinib -0.044
active: [3] 0.45

RNF220 (UniProt Q5VTB9)
UniProt Q5VTB9, sequence (Q5VTB9 whole entry, looked up): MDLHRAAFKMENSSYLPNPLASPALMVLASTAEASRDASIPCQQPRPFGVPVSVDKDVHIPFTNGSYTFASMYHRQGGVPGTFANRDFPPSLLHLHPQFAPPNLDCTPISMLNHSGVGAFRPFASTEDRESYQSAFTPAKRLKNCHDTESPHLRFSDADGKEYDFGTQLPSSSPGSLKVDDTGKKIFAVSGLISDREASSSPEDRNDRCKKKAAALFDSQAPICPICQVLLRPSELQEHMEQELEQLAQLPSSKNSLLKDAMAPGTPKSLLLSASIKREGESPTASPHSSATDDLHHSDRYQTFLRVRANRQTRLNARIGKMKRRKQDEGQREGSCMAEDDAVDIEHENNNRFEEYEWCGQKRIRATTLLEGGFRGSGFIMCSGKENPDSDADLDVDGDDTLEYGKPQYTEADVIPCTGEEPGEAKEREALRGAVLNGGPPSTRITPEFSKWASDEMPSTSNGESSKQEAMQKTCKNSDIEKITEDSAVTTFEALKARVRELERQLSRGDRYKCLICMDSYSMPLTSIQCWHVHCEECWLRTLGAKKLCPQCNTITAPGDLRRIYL
inactive: [1] -0.001 | crizotinib 0.096 | [2] -0.003 | [3] -0.042 | duvelisib 0.055 | gandotinib -0.012 | tozasertib 0.043 | [4] -0.011 | doramapimod -0.057 | ispinesib 0.073 | bafetinib -0.064 | [5] 0.008 | nilotinib 0.009 | [6] -0.058 | dasatinib 0.01 | [7] 0.037 | [8] -0.034 | tipifarnib -0.003 | mubritinib 0.002
active: [9] 0.239

RAB3GAP2 (UniProt Q9H2M9)
inactive: [1] 0.019 | crizotinib -0.064 | [2] -0.024 | [3] 0.213 | duvelisib -0.046 | gandotinib 0.003 | tozasertib 0.048 | [4] 0.119 | doramapimod 0.046 | ispinesib -0.097 | bafetinib 0.059 | [5] 0.091 | nilotinib -0.026 | [6] -0.088 | dasatinib -0.14 | [7] 0.006 | [8] -0.077 | [9] -0.029 | tipifarnib -0.046 | mubritinib -0.087

From the supplement of paper PMC10849652
